The list is not random: actives were taken first. Their share in the collection is about 2.3%.
Mcl1 Noxa PPI: disrupts binding of human Mcl-1 to Noxa peptide. TR-FRET Mcl-1/Noxa peptide binding, 2 h. hit rate 1.5% among 220,000. inhibition, % at 21.7 µM. AID 1022;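 active means compounds that cut the protein-peptide binding signal by more than 50% relative to plate controls in a single-dose test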;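 further: His-tagged Mcl-1 with rhodamine Noxa BH3 peptide and terbium anti-His antibody; 0% = Mcl-1 plus Noxa peptide wells and 100% = peptide-only wells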
Target sequence (Q07820 whole entry, looked up): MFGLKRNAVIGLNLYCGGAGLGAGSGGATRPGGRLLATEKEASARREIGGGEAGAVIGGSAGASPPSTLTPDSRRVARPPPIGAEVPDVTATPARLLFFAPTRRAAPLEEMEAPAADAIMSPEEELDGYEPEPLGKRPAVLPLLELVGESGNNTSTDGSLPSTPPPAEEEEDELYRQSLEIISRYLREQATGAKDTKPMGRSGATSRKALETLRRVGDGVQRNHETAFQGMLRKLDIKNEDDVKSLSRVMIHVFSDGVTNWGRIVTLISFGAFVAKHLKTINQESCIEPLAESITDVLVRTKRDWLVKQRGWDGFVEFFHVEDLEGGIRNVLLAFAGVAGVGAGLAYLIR
GLD-1 RNA inh: GLD-1-TGE RNA interaction inhibition (C. elegans). purified GLD-1 + fluorescein TGE RNA, fluorescence polarization. Q17339. hit rate 0.44% among 320,000. AID 2280. inhibition, % at 5.96 µM;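 active means percent inhibition above a per-plate cutoff, the plate mean of test compounds plus 3 SD, cut at about 30% in these data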;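 further: 0% = DMSO wells with GLD-1 and probe and 100% = wells lacking GLD-1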
Bcl-xL primary: blocks human Bcl-xL binding to Bim BH3 peptide. Q07817. GST-Bcl-xL / FITC-Bim BH3 peptide fluorescence polarization. inhibition, % at 10.9 µM. hit rate 0.7% among 320,000. AID 2129;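 active means inhibition above the mean of all tested compounds plus 3 SD, cutoff set per campaign, cut at about 30% in these data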;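 further: 0% = DMSO wells and 100% = unlabeled Bim-BH3 peptide competitor; inhibitors lower millipolarization by displacing the labeled peptide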
Target sequence (Q07817 whole entry, looked up): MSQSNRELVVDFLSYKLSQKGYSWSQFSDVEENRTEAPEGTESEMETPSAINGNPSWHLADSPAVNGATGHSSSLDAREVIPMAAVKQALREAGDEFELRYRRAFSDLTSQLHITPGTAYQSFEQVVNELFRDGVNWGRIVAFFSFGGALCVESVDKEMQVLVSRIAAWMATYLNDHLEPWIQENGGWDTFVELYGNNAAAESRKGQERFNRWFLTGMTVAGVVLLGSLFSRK
Mcl-1 Bim block: inhibitors of Bim-Mcl-1 interaction, human; Q07820; Bead-based flow cytometry, Bim peptide-Mcl-1 binding; inhibition, % at 10 µM; hit rate 0.1% among 190,000; in the data active means inhibition above about 40%;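 further: 0% = no compound tracer wells and 100% = peptide blocker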
Mcl1 Bid PPI: Mcl-1/Bid interaction inhibition | Q07820 | TR-FRET Mcl-1/Bid-Dy647 peptide binding, 1536-well | inhibition, % at 21.7 µM | hit rate 0.97% among 220,000;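 active means compounds that cut the binding signal by more than half at the single screening dose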;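 further: His-tagged Mcl-1 with europium anti-His antibody binding Bid BH3 peptide; 0% = Mcl-1 plus peptide wells and 100% = peptide-only wells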
MCL1 BIM primary: MCL1-BIM-BH3 interaction inhibition (human); GST-MCL1 / FITC-Bim-BH3 fluorescence polarization; hit rate 0.68% among 320,000; AID 2057; Q07820; inhibition, % at 10.9 µM;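 active means inhibition above the mean inhibition of all tested compounds plus 3 SD, set per campaign, cut at about 40% in these data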;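 further: 0% = DMSO wells and 100% = unlabeled Bim-BH3 peptide control; higher means more loss of mP so more displacement of Bim peptide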
Bcl-xL conf: Bcl-xL (human) inhibition, MCL1 counter-screen confirmation; shares compounds with MCL1 BIM primary; GST-Bcl-xL / FITC-Bim BH3 peptide FP binding; inhibition, % at 10.9 µM; hit rate 54% among 1,700; AID 2166;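 active means inhibition above a cutoff equal to the mean inhibition of all tested compounds plus 3 SD, cut at about 30% in these data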;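 further: 0% = DMSO wells and 100% = unlabeled Bim BH3 control peptide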
MCL1 inh confirm: MCL1-BIM-BH3 interaction inhibition, confirmation; hit rate 61% among 1,700; shares compounds with MCL1 BIM primary; inhibition, % at 10.9 µM; GST-MCL1 / FITC-Bim-BH3 fluorescence polarization;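 active means inhibition above the average of all tested compounds plus 3 SD, cut at about 40% in these data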;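 further: 0% = DMSO wells and 100% = unlabeled Bim-BH3 control peptide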
Starred values were filed as active, the others as inactive; · = no result given; + = active, no number.

SMILES | Mcl1 Noxa PPI | GLD-1 RNA inh | Bcl-xL primary | Mcl-1 Bim block | Mcl1 Bid PPI | MCL1 BIM primary | Bcl-xL conf | MCL1 inh confirm
CCCCC1=CC2=C(c3ccco3)C(=O)C(C)(OC(=O)c3ccc(OC)cc3)C(=O)C2=CN1C1CCCC1 (stereo unspecified) | · | 92* | 112* | · | · | 135* | 64* | 79*
CN1C(=O)c2cccc3c(N(C)C)ccc(c23)C1=O | · | 10 | 75* | · | · | 89* | 31* | 33
Nc1ccccc1N1CCN(C(=O)c2ccccc2)CC1 | 15 | -2 | 6 | 0 | -23 | 108* | 12 | 11
Cc1ccc(C)n1-c1sc2c(c1C(=O)O)CCCC2 | 37 | -6 | 20 | -3 | -56 | 70* | 17 | 49*
O=C(CN1C(=O)NC2(CCCCCCC2)C1=O)Nc1ccc(Br)cc1 | · | 0 | 5 | · | · | 1 | · | ·
CC(C)CC1NC(=S)N(C2CCCCC2)C1=O (stereo unspecified) | 7 | 1 | 2 | 0 | -62 | 13 | · | ·
Nc1nn2c(-c3ccccc3)cc(=O)[nH]c2c1N=Nc1ccc(O)cc1 | 37 | -6 | 25 | 6 | 80* | 64* | 38* | 74*
O=C(CN1CCN(Cc2ccc(Cl)cc2)C1=O)NCc1cccs1 | 9 | 8 | 10 | 2 | -20 | 5 | · | ·
COc1ccccc1NC(=O)Cn1c(O)c(N=NC(=O)c2ccccc2O)c2ccccc21 | 36 | -3 | 9 | 3 | 34 | 50* | 19 | 62*
COc1ccc(CCNC(=O)c2sc(=S)n(C)c2N)cc1 | 6 | -4 | 3 | 0 | -64 | 3 | · | ·
CC(C)(C)OC(=O)NCCCCC1=CC2=CC(=O)C(C)(OC(=O)c3ccco3)C(=O)C2=CO1 (stereo unspecified) | · | 49* | 29 | · | · | 61* | 23 | 32
Cc1ccc(-n2c(N)c(C(=O)Nc3c(C)n(C)n(-c4ccccc4)c3=O)c3nc4ccccc4nc32)cc1 | 32 | 6 | -6 | -34 | 2 | -18 | · | ·
C[C@@H]1CN([C@H](C)CO)C(=O)Cc2cc(NC(=O)CCC(F)(F)F)ccc2O[C@@H]1CN(C)C(=O)NC1CCCCC1 | · | 5 | · | · | · | · | · | ·
COc1ccc(OCC(=O)Nc2ccc3c(c2)nc(CCNC(C)=O)n3C)cc1 | · | 4 | 3 | · | · | 5 | · | ·
O=C(O)c1cccc(NC(=S)N/N=C/c2cccc(O)c2)c1 | 17 | 5 | 7 | 0 | -36 | 21 | · | ·
O=C(N/N=C/c1ccc(OC(=O)c2ccc([N+](=O)[O-])cc2)cc1)c1cccnc1 | · | 2 | 9 | · | · | 8 | · | ·
O=C1CCNc2cc3ccccc3cc21 | 60* | 57* | 112* | 4 | -88 | 131* | 114* | 144*
CCc1ccc(N2CC(C(=O)OCc3nc4ccsc4c(=O)[nH]3)CC2=O)cc1 (stereo unspecified) | · | 17 | 24 | · | · | 41* | 33* | 49*
O=c1[nH]c2c(s1)C=Nc1ccccc1N2 | 25 | 144* | 178* | 0 | -10 | + | 118* | 152*
C=CCN(c1ccccc1)S(=O)(=O)c1ccc2[nH]cc(C(=O)NCCOC)c(=O)c2c1 | · | 2 | -2 | · | · | -13 | · | ·
COc1ccc(OCC(O)CNC(=O)c2ccc(OC)cc2)cc1 (stereo unspecified) | 5 | -5 | 4 | 0 | -9 | 44* | 5 | 7
COc1cc(C)c(CNc2cccc(C)c2)cc1C | 22 | -2 | 8 | 1 | 29 | 1 | · | ·
N#C/C(=C/c1ccco1)C(N)=S | -6 | 17 | 35* | · | -12 | 58* | 17 | 25
CC(C)(C)c1cc[n+](-c2[nH]c(=O)sc2/C=N/NC([S-])=Nc2ccccc2)cc1 | 12 | 160* | 177* | · | -29 | 197* | 161* | 189*
CN(Cc1ccco1)C(=O)CCc1nc2sc3c(c2c(=O)[nH]1)CCCC3 | · | -2 | 6 | · | · | 10 | · | ·
SMILES | Mcl1 Noxa PPI | GLD-1 RNA inh | Bcl-xL primary | Mcl-1 Bim block | Mcl1 Bid PPI | MCL1 BIM primary | Bcl-xL conf | MCL1 inh confirm
Cc1cccn2c(=O)c3cc(C(=O)NCc4ccco4)c(=N)n(C4CCCCC4)c3nc12 | · | 11 | 20 | · | · | 16 | · | ·
O=C1/C(=C/c2cccc(Cl)c2)CSc2sccc21 | 7 | 3 | 6 | · | -6 | 56* | 9 | 5
COc1ccc(CCNC(=O)CS(=O)Cc2nc(-c3cccs3)oc2C)cc1OC (stereo unspecified) | 19 | 2 | 0 | 0 | -16 | -2 | · | ·
CCCCC1=CC2=C(c3ccco3)C(=O)C(C)(OC(=O)c3ccc(OC)cc3)C(=O)C2=CN1CCN1CCOCC1 (stereo unspecified) | 36 | 41* | 72* | · | -102 | 93* | 14 | 16
C/C=C/C(=O)Nc1cccc(C2=NOC3(C2)C[C@@H](C(N)=O)N(C(=O)c2cc([N+](=O)[O-])cc([N+](=O)[O-])c2C)C3)c1 (stereo partly specified) | 15 | 1 | 0 | · | -2 | 1 | · | ·
Cn1c(=O)c(Nc2ccc(Cl)cc2)c2c3c(cccc31)C(=O)c1ccccc1-2 | -5 | 172* | + | 15 | -36 | + | 162* | 197*
O=C(CC1Nc2ccccc2NC1=O)c1ccccc1 (stereo unspecified) | -3 | -25 | 15 | -8 | -103 | 46* | -11 | -21
O=C1c2ccccc2C(=O)N1Cc1ccco1 | 8 | -3 | 4 | 4 | 3 | -2 | · | ·
Nc1ccc(S(=O)(=O)Nc2nc3ccccc3o2)cc1 | · | 3 | 16 | · | · | 45* | 28 | 47*
O=C1/C(=C/c2ccccc2)Nc2ccccc21 | 16 | -52 | 64* | 0 | -26 | 57* | 56* | 82*
CCOc1c(Br)cc(/C=C(\C#N)C(=O)NC2CC2)cc1OC | · | -12 | 4 | · | · | 11 | · | ·
NC(=S)N/N=C/c1ncc(C(F)(F)F)cc1Cl | -20 | 101* | 146* | · | -58 | 153* | 95* | 113*
O=[N+]([O-])c1cccc(Oc2cnccn2)c1 | · | 6 | 3 | · | · | 41* | 5 | 2
N#Cc1c(SCc2cccc(Cl)c2)sc(C(=O)c2ccccc2)c1N | 25 | -13 | -14 | -2 | -32 | -21 | · | ·
COc1ccc(S(=O)(=O)Nc2ccccc2)cc1 | · | -7 | 2 | · | · | 2 | · | ·
Cc1cc(-c2nn(C)c(=O)c3ccccc23)ccc1CNC(=O)NC1CCCCC1 | 7 | 1 | 4 | 0 | 19 | 3 | · | ·
CCOc1ccc(CC(=O)OCN2C(=O)c3ccccc3C2=O)cc1 | 0 | -1 | 8 | -4 | -1 | 8 | · | ·
O=C(CNC(=O)/C=C/c1ccco1)N=Nc1c(O)[nH]c2ccccc12 | · | -2 | 20 | · | · | 42* | 28 | 57*
CC1CCCN(Cc2c(O)ccc3c2O/C(=C\c2ccco2)C3=O)C1 (stereo unspecified) | 58* | 95* | 123* | 0 | -4 | 152* | 119* | 133*
COc1ccc(S(=O)(=O)N2CCN(C(=O)C3COc4ccccc4O3)CC2)cc1 (stereo unspecified) | · | 9 | 13 | · | · | 89* | 16 | 90*
O=C(CSc1ncnc2c1oc1ccccc12)N1CCN(c2ccccc2)CC1 | · | 4 | 2 | · | · | 2 | · | ·
